# Measured values as given in PubChem BioAssay AID1478 (National Center for Advancing Translational Sciences (NCATS), 2009).
# Where “and” joins values, the source holds several entries; their conditions need not be identical. Equal values may be shown once. The campaign covered roughly 200,000 compounds. About 860 (0.43%) were called active. The call rests on the fitted dose curve; in most records, active means well fitted inhibition curve with a large enough effect; inconclusive means small, poorly fitted or top-dose-only effect; inactive means flat fitted curve, though single readings scatter. Many of the other results were omitted from the sample, so actives are more common in it than they were.
# Target: Cruzipain (Trypanosoma cruzi) (UniProt P25779)
# Assay: qHTS Assay for Promiscuous and Specific Inhibitors of Cruzain (with detergent); further: nearly all actives have a fitted effect of over 40% in size;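 on max response, negative = inhibition: plate controls were neutral wells for no effect and buffer without enzyme for full effect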
# Conditions: purified cruzain, Z-FR-AMC fluorescence, 0.01% Triton
# Outline: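 Z-FR-AMC hydrolysis (2 uM substrate) by cruzain (1.5 nM) monitored kinetically at ex 360/em 450 nm after 15 min room-temperature compound exposure; 0.01% Triton X-100, pH 5.5, 5 mM DTT.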
# Potency means the concentration at half of the fitted maximal effect.
# Cruzipain (Trypanosoma cruzi), sequence (P25779 123-467 limits assumed): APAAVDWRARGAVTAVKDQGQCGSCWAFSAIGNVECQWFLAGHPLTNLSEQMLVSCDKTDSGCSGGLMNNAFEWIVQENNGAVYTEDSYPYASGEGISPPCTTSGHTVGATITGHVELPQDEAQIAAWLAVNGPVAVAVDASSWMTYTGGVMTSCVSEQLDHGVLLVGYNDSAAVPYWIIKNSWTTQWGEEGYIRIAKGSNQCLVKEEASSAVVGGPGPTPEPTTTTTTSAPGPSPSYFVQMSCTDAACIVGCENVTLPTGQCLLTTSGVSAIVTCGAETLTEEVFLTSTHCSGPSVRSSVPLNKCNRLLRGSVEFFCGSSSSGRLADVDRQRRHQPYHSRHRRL
SMILES,"max response, negative = inhibition",Potency
COc1ccc(OC(C)C(=O)NCCc2nc3ccccc3[nH]2)cc1 (stereo not given),-6.04% (inactive),
CCCn1c(=N)c(C(=O)NCc2ccccc2)cc2c(=O)n3cccc(C)c3nc21,-0.842% (inactive),
O=C(COc1ccccc1)NCCc1nc2ccccc2[nH]1,,15.8 µM (active)
CC(=O)NC1=NN(C(C)=O)C(C)(c2ccc(Cl)s2)S1 (stereo not given),,28.2 µM (active)
COc1ccccc1CNc1ccc(-c2nc(-c3ccccc3C)no2)cc1[N+](=O)[O-],-3.81% (inactive),
O=C(Nc1nnc(SCc2ccccc2)s1)c1ccco1,0.832% (inactive),
Clc1ccccc1SCc1nc2ccccc2[nH]1,-1.73% (inactive),
COc1ccc(C)cc1-n1nnnc1SCC(=O)c1cc(C)n(Cc2ccco2)c1C,-1.61% (inactive),
Cc1ccc(-c2cn3c(n2)sc2cc(C(=O)NCc4cccs4)ccc23)c(C)c1,-2.89% (inactive),
CCC(=O)N1CCc2cc(CNS(=O)(=O)c3ccc(Br)s3)ccc21,-0.767% (inactive),
N=c1oc2ccccc2cc1C(=O)N/N=C/c1ccccc1,-4.25% (inactive),
Cn1c(C(=O)NCCN2CCc3ccccc3C2)cc2c(=O)[nH]c3ccccc3c21,,15.8 µM (active)
Cc1ccccc1CSCCNC(=O)C1CCN(S(=O)(=O)Cc2ccccc2)CC1,-4.58% (inactive),
NC(=S)N/N=C/c1coc2cc(Cl)ccc2c1=O,-8.88% (inactive),
CCc1ccc(NC(=O)c2cnc3c(-c4ccccc4)c(C)nn3c2C)cc1,-6.46% (inactive),
COc1cc(NC(=O)Nc2ccc(C)cc2)cc([N+](=O)[O-])c1,-3.61% (inactive),
O=C(NCc1ccccc1)C(=O)NCC(c1ccco1)S(=O)(=O)c1ccc(Cl)cc1 (stereo not given),-1.1% (inactive),
CN(C)c1ccc(-c2nc(NCCN3CCOCC3)c3ccccc3n2)cc1,-4.87% (inactive),
Cc1cc(C)cc(NS(=O)(=O)c2ccc(-c3cc(C)no3)s2)c1,-11.1% (inactive),
CCOc1ccc(C(NC(=O)c2cc(OC)c(OC)c(OC)c2)c2cc(Cl)c3cccnc3c2O)cc1 (stereo not given),1.88% (inactive),
Cc1ccc(F)c(NC(=O)CCc2ccccc2)c1,2.16% (inactive),
O=C(/C=C/c1ccccc1)c1ccccc1O,-1.13% (inactive) and 3.47% (inactive),
COc1cccc(NC(=S)NCCCN2CCOCC2)c1,-2.47% (inactive),
CC(NC(=O)CCc1cn(Cc2ccccc2Cl)c2ccccc12)c1ccccc1 (stereo not given),-2.02% (inactive),
Cc1cccc(CNC(=O)c2cnc3sc(N4CCCCC4)nn3c2=O)c1,3.23% (inactive),
CCOC(=O)c1c(C)[nH]c(CCC(=O)Nc2ccc(OC)c(OC)c2)c1C,2.38% (inactive),
Cc1nnnn1/C(=C\c1ccccc1)C(=O)OCC(=O)N1CC2(C)CC1CC(C)(C)C2 (stereo not given),-0.133% (inactive),
CC(=O)c1ccc(S(=O)(=O)N2CCC(Oc3ccc(-n4cnnn4)cc3)CC2)cc1,0.367% (inactive),
Nc1nc(SCc2ccccc2Cl)n[nH]1,1.94% (inactive),
Clc1ccc(-c2nnc(SCc3nc4ccccc4s3)o2)cc1,-2.22% (inactive),
